Data: PubChem BioAssay (EPA / NIEHS)
Activity calls are given as the source filed them. How the source made its calls: active means hit-call score of the fitted dose curve at least 0.9, where 1 is the maximum; inactive means score below 0.9.

Columns and labels:
[1] = molecular target: Transcription factor E2F1 (Homo sapiens) (UniProt Q01094); test: ATG_E2F_CIS: Attagene CIS-FACTORIAL HepG2 Assay for human E2F Transcription Factor 1 (AID 2282935); details: HepG2 Attagene cis-reporter, E2F reporter RNA transcripts; actives raise or lower the signal
Sequence of Transcription factor E2F1 (Homo sapiens) (Q01094 whole entry, looked up): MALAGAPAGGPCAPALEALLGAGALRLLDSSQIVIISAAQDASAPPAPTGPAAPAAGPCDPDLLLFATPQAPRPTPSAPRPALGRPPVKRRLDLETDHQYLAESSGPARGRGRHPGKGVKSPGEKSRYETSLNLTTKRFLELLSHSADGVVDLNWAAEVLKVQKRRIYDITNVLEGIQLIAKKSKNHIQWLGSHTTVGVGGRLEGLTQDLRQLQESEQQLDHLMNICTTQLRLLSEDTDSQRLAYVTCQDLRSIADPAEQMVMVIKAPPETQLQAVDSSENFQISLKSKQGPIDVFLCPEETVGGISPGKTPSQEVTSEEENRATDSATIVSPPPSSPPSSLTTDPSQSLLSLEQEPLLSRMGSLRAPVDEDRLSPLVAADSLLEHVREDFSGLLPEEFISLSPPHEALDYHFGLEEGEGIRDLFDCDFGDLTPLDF
How it was run: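 Gain or loss of reporter transcript, fitted against DMSO, reflects E2F1-driven transcription. Transiently transfected HepG2 dosed 24 h before RNA isolation. Quantified by fluorescent RT-PCR products separated by capillary electrophoresis.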

[2] = ATG_E_Box_CIS: Attagene CIS-FACTORIAL HepG2 Assay for human Enhancer Box (E-box) (AID 2282936); details: HepG2 E-box cis-reporter transcription, actives raise or lower the signal
How it was run: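 E-box-driven reporter transcripts measured in transiently transfected HepG2 after 24 h exposure: RNA reverse-transcribed, PCR-amplified, fluorescently labelled, digested and resolved by capillary electrophoresis. Gain or loss relative to DMSO.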

[3] = ATG_M_61_CIS: Attagene CIS-FACTORIAL HepG2 Assay for M61 Transcription Factor (Internal Marker) (AID 2282937); details: HepG2 Attagene CIS-FACTORIAL M61 internal marker reporter; actives raise or lower the signal
How it was run: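 HepG2 cells transiently transfected with multiplexed cis-promoter reporter units reporting endogenous transcription factor activity, measured 24 h after dosing. Reporter mRNA quantified by RT-PCR and capillary electrophoresis; bidirectional fit against DMSO baseline.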

[4] = ATG_EGR_CIS: Attagene CIS-FACTORIAL HepG2 Assay for human Early Growth Response 1 (EGR1) (AID 2282938); details: HepG2 Attagene CIS-FACTORIAL EGR reporter mRNA; actives raise or lower the signal
How it was run: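 HepG2 cells transiently transfected with cis-element-driven multiplexed reporter units, dosed for 24 h. EGR1-element reporter mRNA quantified by RT-PCR, 6-FAM labelling, HpaI digestion and capillary electrophoresis; bidirectional fit versus DMSO.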

[5] = ATG_M_19_CIS: Attagene CIS-FACTORIAL HepG2 Assay for M19 Transcription Factor (Internal Marker) (AID 2282939); details: HepG2 Attagene CIS-FACTORIAL M19 internal marker reporter; actives raise or lower the signal
How it was run: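 HepG2 cells transiently transfected with cis-regulated multiple reporter transcription units were dosed for 24 h; reporter mRNA was quantified by RT-PCR, 6-FAM primer-extension labelling, HpaI digestion and capillary electrophoresis, with bidirectional fitting against DMSO baseline.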

[6] = ATG_ERE_CIS: Attagene CIS-FACTORIAL HepG2 Assay for Estrogen Response Element (ERE) (AID 2282940); details: HepG2 ERE cis-reporter, Attagene RNA transcript; actives raise or lower the signal
How it was run: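 HepG2 cells transiently transfected with cis-promoter-driven multiplexed reporter transcription units report endogenous TF activity. After 24 h compound exposure, reporter mRNA is quantified by RT-PCR with capillary electrophoresis fluorescence; bidirectional fitting versus DMSO baseline.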

[7] = ATG_Ets_CIS: Attagene CIS-FACTORIAL HepG2 Assay for human Erythroblast Transformation Specific (ETS) (AID 2282941); details: HepG2 ETS cis-reporter transcription, actives raise or lower the signal
How it was run: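 Endogenous transcription factor activity read as reporter mRNA via RT-PCR and capillary electrophoresis, with gain or loss fitted bidirectionally against DMSO. Human HepG2 liver cells, transiently transfected CIS reporter constructs, 24 h exposure.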

[8] = molecular target: Hepatocyte nuclear factor 3-beta (Homo sapiens) (UniProt Q9Y261); test: ATG_FoxA2_CIS: Attagene CIS-FACTORIAL HepG2 Assay for human Forkhead box A2 (FOXA2) (AID 2282942); details: HepG2 cis-reporter transcription factor activity, 24 h; actives raise or lower the signal
Sequence of Hepatocyte nuclear factor 3-beta (Homo sapiens) (Q9Y261 whole entry, looked up): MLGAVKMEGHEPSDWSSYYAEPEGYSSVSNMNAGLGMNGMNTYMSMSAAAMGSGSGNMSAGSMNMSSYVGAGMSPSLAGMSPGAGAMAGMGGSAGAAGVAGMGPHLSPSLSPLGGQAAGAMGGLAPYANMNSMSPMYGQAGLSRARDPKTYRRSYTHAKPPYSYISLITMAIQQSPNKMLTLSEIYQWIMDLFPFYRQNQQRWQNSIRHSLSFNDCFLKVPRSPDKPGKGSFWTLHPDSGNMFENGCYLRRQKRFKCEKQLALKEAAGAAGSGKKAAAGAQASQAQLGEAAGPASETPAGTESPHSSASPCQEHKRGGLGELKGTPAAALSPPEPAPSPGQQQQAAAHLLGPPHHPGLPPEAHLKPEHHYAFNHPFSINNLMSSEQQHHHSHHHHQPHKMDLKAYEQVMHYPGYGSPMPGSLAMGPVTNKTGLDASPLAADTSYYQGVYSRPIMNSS
How it was run: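 HepG2 transiently transfected with a multiplexed cis-promoter reporter library read endogenous FOXA2 activity. After 24 h compound exposure, reporter mRNA was quantified by RT-PCR, HpaI digestion and capillary electrophoresis. Bidirectional fit against DMSO.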

[9] = ATG_FoxO_CIS: Attagene CIS-FACTORIAL HepG2 Assay for human Forkhead box O (FoxO) (AID 2282943); details: HepG2 Attagene cis-reporter, FoxO element, mRNA; actives raise or lower the signal
How it was run: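 Human hepatoma HepG2 cells carry transiently introduced reporter transcription units controlled by cis promoter elements. Chemical treatment lasted 24 h, and mRNA signal was compared with DMSO.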

[10] = ATG_GLI_CIS: Attagene CIS-FACTORIAL HepG2 Assay for human Zinc Finger Protein GLI1 (AID 2282945); details: HepG2, Attagene cis-factorial reporter mRNA, GLI element; actives raise or lower the signal
How it was run: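 Bidirectional curve fits relative to DMSO, using reporter mRNA levels from RT-PCR plus capillary electrophoresis. Cells were HepG2 transiently carrying cis-regulated reporter constructs, harvested 24 h after dosing.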

[11] = molecular target: Bile acid receptor (Homo sapiens) (UniProt Q96RI1); test: ATG_IR1_CIS: Attagene CIS-FACTORIAL HepG2 Assay for human Nuclear Receptor Subfamily 1 Group H Member 4 (NR1H4), IR1 submotif (AID 2282946); details: IR1 reporter transcription, actives raise or lower the signal
Sequence of Bile acid receptor (Homo sapiens) (Q96RI1 whole entry, looked up): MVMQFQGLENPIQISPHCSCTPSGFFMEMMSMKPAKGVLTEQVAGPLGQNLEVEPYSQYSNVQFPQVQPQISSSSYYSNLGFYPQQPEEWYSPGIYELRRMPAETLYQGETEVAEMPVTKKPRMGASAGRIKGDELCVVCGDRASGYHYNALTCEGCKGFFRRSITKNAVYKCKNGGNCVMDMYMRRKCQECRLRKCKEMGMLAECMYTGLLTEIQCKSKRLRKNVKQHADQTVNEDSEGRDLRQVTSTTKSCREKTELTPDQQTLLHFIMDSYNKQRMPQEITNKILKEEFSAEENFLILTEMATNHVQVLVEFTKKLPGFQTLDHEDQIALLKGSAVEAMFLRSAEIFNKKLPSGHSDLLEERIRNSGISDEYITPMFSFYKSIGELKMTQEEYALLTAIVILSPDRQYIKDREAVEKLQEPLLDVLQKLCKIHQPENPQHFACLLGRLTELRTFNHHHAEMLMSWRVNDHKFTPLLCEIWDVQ
How it was run: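 HepG2 cells transiently transfected with multiplexed cis-element reporter units read endogenous transcription factor activity. After 24 h compound exposure, reporter mRNA was quantified by RT-PCR, fluorescent labelling, HpaI digestion and capillary electrophoresis; bidirectional fitting versus DMSO baseline.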

[12] = ATG_ISRE_CIS: Attagene CIS-FACTORIAL HepG2 Assay for human Interferon Regulatory Factor 1 (IRF1) binding to an Interferon-Stimulated Response Element (ISRE) (AID 2282948); details: HepG2 ISRE cis-reporter (Attagene), mRNA transcription readout; actives raise or lower the signal
How it was run: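 Endogenous transcription factor activity read as reporter transcript abundance via RT-PCR and capillary electrophoresis. HepG2 cells transiently transfected, 24 h chemical exposure. Gain or loss fitted against DMSO baseline.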

[13] = ATG_M_32_CIS: Attagene CIS-FACTORIAL HepG2 Assay for M32 Transcription Factor (Internal Marker) (AID 2282949); details: HepG2 Attagene cis-factorial M32 reporter, mRNA; actives raise or lower the signal;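 further: background control marker of the multiplexed CIS panel rather than a real target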
How it was run: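 HepG2 transfectants (cis-regulated reporter transcription units) dosed 24 h. Reporter mRNA by RT-PCR plus CE, analysed as gain or loss relative to DMSO.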

[14] = ATG_M_06_CIS: Attagene CIS-FACTORIAL HepG2 Assay for M06 Transcription Factor (Internal Marker) (AID 2282950); details: HepG2 Attagene CIS-FACTORIAL M06 internal marker reporter; actives raise or lower the signal
How it was run: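 HepG2 cells transiently transfected with cis-regulated multiple reporter transcription units were exposed to chemical for 24 h; reporter mRNA was quantified by RT-PCR, 6-FAM primer labelling, HpaI digestion and capillary electrophoresis, fitted bidirectionally against DMSO.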

[15] = molecular target: Hypoxia-inducible factor 1-alpha (Homo sapiens) (UniProt Q16665); test: ATG_HIF1a_CIS: Attagene CIS-FACTORIAL HepG2 Assay for human Hypoxia Inducible Factor 1 (HIF1A) (AID 2282951); details: HepG2 Attagene cis-factorial HIF1a reporter transcription; actives raise or lower the signal
Sequence of Hypoxia-inducible factor 1-alpha (Homo sapiens) (Q16665 whole entry, looked up): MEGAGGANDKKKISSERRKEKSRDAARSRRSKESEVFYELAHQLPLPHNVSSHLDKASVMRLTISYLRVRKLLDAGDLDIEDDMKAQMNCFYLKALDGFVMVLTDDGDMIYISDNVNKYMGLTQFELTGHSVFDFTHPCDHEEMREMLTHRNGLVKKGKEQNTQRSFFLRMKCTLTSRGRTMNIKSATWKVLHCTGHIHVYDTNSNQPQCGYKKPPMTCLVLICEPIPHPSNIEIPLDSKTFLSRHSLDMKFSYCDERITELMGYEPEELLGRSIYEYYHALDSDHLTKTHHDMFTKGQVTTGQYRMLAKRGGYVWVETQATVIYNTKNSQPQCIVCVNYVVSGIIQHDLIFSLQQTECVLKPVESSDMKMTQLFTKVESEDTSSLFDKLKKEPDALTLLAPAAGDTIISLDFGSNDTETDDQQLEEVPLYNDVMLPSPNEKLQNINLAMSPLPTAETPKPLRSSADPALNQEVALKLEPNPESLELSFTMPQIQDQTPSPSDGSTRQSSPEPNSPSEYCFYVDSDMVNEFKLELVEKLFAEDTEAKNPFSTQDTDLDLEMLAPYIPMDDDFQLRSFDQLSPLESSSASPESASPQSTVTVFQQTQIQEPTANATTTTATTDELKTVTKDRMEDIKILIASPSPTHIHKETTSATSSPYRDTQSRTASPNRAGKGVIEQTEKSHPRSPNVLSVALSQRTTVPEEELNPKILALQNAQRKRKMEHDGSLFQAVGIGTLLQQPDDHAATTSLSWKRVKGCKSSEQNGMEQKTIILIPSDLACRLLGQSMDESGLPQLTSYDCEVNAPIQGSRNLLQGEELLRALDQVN
How it was run: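 HepG2 cells transiently transfected with multiple cis-regulated reporter transcription units measure endogenous transcription factor activity. After 24 h exposure, reporter mRNA is quantified by RT-PCR with 6-FAM labelling, HpaI digestion and capillary electrophoresis. Bidirectional fitting against DMSO.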

[16] = molecular target: Hepatocyte nuclear factor 6 (Homo sapiens) (UniProt Q9UBC0); test: ATG_HNF6_CIS: Attagene CIS-FACTORIAL HepG2 Assay for human Hepatocyte Nuclear Factor 6 (HNF6) (AID 2282952); details: HepG2 Attagene cis-factorial HNF6 reporter transcription; actives raise or lower the signal
Sequence of Hepatocyte nuclear factor 6 (Homo sapiens) (Q9UBC0 whole entry, looked up, the tested form may be a part): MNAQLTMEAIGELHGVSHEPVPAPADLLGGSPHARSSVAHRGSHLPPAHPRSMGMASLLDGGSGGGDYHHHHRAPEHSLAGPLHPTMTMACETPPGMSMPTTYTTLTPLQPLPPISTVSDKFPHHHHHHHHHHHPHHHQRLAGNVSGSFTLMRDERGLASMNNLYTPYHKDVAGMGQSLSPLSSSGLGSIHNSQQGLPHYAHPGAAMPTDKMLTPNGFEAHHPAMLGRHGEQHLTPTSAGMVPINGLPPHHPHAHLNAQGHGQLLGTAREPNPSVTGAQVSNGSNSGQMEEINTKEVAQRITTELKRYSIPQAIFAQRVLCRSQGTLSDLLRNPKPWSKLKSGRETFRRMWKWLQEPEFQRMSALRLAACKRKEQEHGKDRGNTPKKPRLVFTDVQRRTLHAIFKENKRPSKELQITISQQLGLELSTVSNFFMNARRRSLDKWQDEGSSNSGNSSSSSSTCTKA
How it was run: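 First, HepG2 cells were transfected with the multiplexed cis reporter library and dosed with chemical for 24 h. Next, RNA was reverse-transcribed, PCR-amplified and fluorescently labelled. Finally, HpaI-digested fragments were read by capillary electrophoresis.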

[17] = molecular target: Heat shock factor protein 1 (Homo sapiens) (UniProt Q00613); test: ATG_HSE_CIS: Attagene CIS-FACTORIAL HepG2 Assay for human Heat Shock Transcription Factor 1 (HSE) (AID 2282953); details: HepG2 HSE cis-reporter, Attagene RNA transcription; actives raise or lower the signal
Sequence of Heat shock factor protein 1 (Homo sapiens) (Q00613 whole entry, looked up): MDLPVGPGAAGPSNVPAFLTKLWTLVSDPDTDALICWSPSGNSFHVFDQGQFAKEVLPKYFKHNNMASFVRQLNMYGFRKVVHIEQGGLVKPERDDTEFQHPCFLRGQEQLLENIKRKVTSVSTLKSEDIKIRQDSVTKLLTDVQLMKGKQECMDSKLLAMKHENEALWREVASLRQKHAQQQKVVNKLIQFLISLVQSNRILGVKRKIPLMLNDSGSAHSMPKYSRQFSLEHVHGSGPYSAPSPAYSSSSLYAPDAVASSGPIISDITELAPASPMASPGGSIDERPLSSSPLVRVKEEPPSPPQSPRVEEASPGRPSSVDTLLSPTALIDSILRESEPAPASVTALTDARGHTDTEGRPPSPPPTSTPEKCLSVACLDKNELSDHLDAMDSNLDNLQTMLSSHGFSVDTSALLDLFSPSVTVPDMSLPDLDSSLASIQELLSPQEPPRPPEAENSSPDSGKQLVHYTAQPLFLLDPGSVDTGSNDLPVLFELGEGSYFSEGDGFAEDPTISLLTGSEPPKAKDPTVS
How it was run: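 HepG2 cells transiently transfected with multiple reporter transcription units under cis-regulatory promoter control, measuring endogenous transcription factor activity. After 24 h chemical exposure, reporter mRNA quantified by RT-PCR, fluorescent labelling, HpaI digestion and capillary electrophoresis; bidirectional fit versus DMSO.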

[18] = ATG_MRE_CIS: Attagene CIS-FACTORIAL HepG2 Assay for human Metal Responsive Element (MRE) (AID 2282954); details: HepG2 MRE cis-reporter transcription, Attagene multiplex; actives raise or lower the signal
How it was run: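 Endogenous MRE-dependent transcription read as reporter mRNA in transiently transfected human HepG2 cells at 24 h. RNA reverse-transcribed, PCR-amplified, labelled and resolved by capillary electrophoresis; gain or loss relative to DMSO.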

[19] = ATG_GATA_CIS: Attagene CIS-FACTORIAL HepG2 Assay for human GATA Binding Protein (AID 2282944); details: HepG2 GATA cis-element reporter, Attagene multiplex mRNA; actives raise or lower the signal
How it was run: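 HepG2 cells transiently transfected with multiplexed cis-element reporter units reflecting endogenous transcription factor activity; reporter mRNA measured after 24 h dosing by RT-PCR, 6-FAM labeling, HpaI digestion and capillary electrophoresis. Bidirectional fitting versus DMSO baseline.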

[20] = ATG_GRE_CIS: Attagene CIS-FACTORIAL HepG2 Assay for human Glucocorticoid Response Elements (GRE) (AID 2282947); details: HepG2 GRE cis-reporter, Attagene multiplex mRNA; actives raise or lower the signal
How it was run: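 Reporter transcripts read by RT-PCR with capillary electrophoresis fluorescence after a 24 h chemical exposure of HepG2 cells transiently transfected with multiple cis-element reporter units. Gain or loss fitted against DMSO.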

Measured: outcome

CCCCCc1cccc(=O)o1
not listed: [19] | [20]
inactive: all other assays above

C=CCCCCCCCCC(=O)OCC
not listed: [11] | [12] | [18] | [20]
inactive: all other assays above

CCCCCCCCCCO[C@@H]1O[C@H](CO)[C@@H](O)[C@H](O)[C@H]1O
not listed: [11] | [14] | [20]
inactive: all other assays above

CCCCN(CCCC)CCCCCCN(CCCC)CCCC
not listed: [11] | [14] | [20]
inactive: all other assays above

CCCCCC#CC(=O)OC
not listed: [11] | [12] | [20]
inactive: all other assays above

NC(=O)NC(N)=O
not listed: [11] | [12] | [14] | [18] | [20]
inactive: all other assays above

CC(=O)Nc1cc(S(=O)(=O)O)cc2cc(S(=O)(=O)O)c(N=Nc3ccccc3)c(O)c12
not listed: [11] | [13] | [18] | [20]
inactive: all other assays above

Brc1cc(Br)cc(Br)c1
not listed: [19]
inactive: all other assays above

CCCO
not listed: [11] | [13] | [18] | [19]
inactive: all other assays above
